In the library only some 1.1% were active in any assay of this set; here they are far more common.
OPRM1-OPRD1 ag – OPRM1-OPRD1 heterodimerization agonism. hit rate 0.3% among 340,000. cells, luminescence. activation, % at 9.3 µM. P35372+P41143;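 further: 0% = vehicle-treated cells and 100% = reference agonist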
Target sequence (P35372 whole entry, looked up): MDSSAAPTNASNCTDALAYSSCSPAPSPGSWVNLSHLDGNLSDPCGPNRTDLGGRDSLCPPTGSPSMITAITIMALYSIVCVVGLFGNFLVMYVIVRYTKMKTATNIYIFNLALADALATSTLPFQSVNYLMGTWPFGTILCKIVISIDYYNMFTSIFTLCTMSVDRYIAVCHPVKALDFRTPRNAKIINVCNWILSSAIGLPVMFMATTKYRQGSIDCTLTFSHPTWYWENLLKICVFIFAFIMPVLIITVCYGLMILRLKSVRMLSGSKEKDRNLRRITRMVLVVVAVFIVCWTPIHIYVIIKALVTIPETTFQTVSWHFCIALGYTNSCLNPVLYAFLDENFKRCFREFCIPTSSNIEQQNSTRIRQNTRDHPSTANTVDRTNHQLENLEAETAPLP
Target sequence (P41143 whole entry, looked up): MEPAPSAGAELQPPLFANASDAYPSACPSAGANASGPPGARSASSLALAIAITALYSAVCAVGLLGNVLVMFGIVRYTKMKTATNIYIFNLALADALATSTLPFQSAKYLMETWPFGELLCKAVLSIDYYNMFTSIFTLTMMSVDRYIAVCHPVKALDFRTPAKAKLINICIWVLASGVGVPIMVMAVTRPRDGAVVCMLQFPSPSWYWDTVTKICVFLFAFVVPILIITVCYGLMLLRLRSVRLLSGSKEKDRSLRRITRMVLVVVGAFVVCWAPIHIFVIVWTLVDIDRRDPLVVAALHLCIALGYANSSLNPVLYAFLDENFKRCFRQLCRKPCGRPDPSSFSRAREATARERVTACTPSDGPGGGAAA
HTR5A ag – activates human HTR5A in OPRM1-OPRD1 agonist counter-screen; P47898; HTR5A agonist assay, luminescence, cell-based; activation, % at 9.3 µM; hit rate 0.61% among 340,000; AID 504692; in the data active means activation mostly above about 9.5%, no sharp cut-off; inactive means mostly below about 7.6%;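 further: 0% = cells with vehicle only and 100% = reference agonist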
HTR5A inv ctr – counter-screen for OPRM1-OPRD1 inverse agonists: human HTR5A inverse agonism. P47898. HTR5A cell line, luminescence. inhibition, % at 9.3 µM. hit rate 0.083% among 340,000; in the data active means inhibition mostly above about 23%, no sharp cut-off; inactive means mostly below about 18%;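 further: 0% = cells with DMSO and 100% = no-cell wells with DMSO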
OPRM1-OPRD1 inv – inverse agonist of human OPRM1-OPRD1 heterodimerization; P35372+P41143; cell-based MOR-DOR heterodimer luminescence, inverse agonism; inhibition, % at 9.3 µM; hit rate 0.21% among 340,000; AID 504357; in the data active means inhibition above about 22%, passing the limit was not always enough;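 further: 0% = cells with DMSO and 100% = wells without cells with DMSO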
MOR-DOR ag conf – OPRM1-OPRD1 heterodimer agonism, confirmation; AID 504904; activation, % at 9.3 µM; hit rate 45% among 830; cells, MOR-DOR heterodimerization, luminescence complementation; shares compounds with OPRM1-OPRD1 ag;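 further: 0% = vehicle-treated cells and 100% = reference agonist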
HTR5A ag counter – activates human HTR5A in OPRM1-OPRD1 agonist counter-screen. HTR5A agonist counterscreen, cell luminescence. hit rate 8% among 830. activation, % at 9.3 µM. shares compounds with OPRM1-OPRD1 ag; in the data active means activation above about 17%;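 further: 0% = vehicle-treated cells and 100% = reference agonist response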
* marks the source's active call; other numbers are inactive results; i = inactive; x = not tested or not shown. Unless noted, no stated cut-off is given here; in the data, active means activation above about 18%; inactive means the rest.

SMILES	OPRM1-OPRD1 ag	HTR5A ag	HTR5A inv ctr	OPRM1-OPRD1 inv	MOR-DOR ag conf	HTR5A ag counter
COc1ccc(C(CNC(=O)CCOc2ccccc2)N(C)C)cc1 (stereo unspecified)	32*	-4	7	-160	361*	3
COc1ccc(C(CNC(=O)c2cc(SC)ccc2Cl)N(C)C)cc1 (stereo unspecified)	104*	6	-18	i	4	1
COC(=O)C1=C(C)N(CCCC(=O)O)C(=O)NC1c1ccccc1OS(=O)(=O)c1ccccc1[N+](=O)[O-] (stereo unspecified)	51*	-2	6	-296	47*	5
Cc1ccc(C2(O)CN(c3ccccc3)C3=[N+]2CCS3)cc1 (stereo unspecified)	77*	2	-5	-391	194*	1
CSc1ccc(C(=O)NCC(c2ccco2)N(C)C)cc1[N+](=O)[O-] (stereo unspecified)	251*	6	-17	i	242*	1
CN(C)C(CNC(=O)Cc1cccc(C(F)(F)F)c1)c1ccccc1 (stereo unspecified)	249*	2	-5	i	252*	1
Cc1ccc(-c2nnn(CC(=O)Nc3ccc(S(=O)(=O)N4CCC(C)CC4)cc3)n2)cc1	47*	15*	-65	-230	26*	8
CCCn1c(SCC(=O)Nc2ccc(Cl)cc2F)nc(O)cc1=O	-5	3	-7	20	x	x
CCOC(=O)C1(CCOc2ccccc2)CCN(Cc2ccc3c(c2)OCCO3)CC1	25*	-2	5	-125	44*	-4
Brc1ccc(NC2=Nc3ccccc3CC2)cc1	26*	1	4	-165	230*	7
COCC1CCN(Cc2cn(-c3ccccc3F)nc2-c2cc(C)sc2C)CC1	42*	-1	-12	-216	55*	5
COc1ccc(/C=N/NC(=O)COc2ccc(Cl)cc2Cl)cc1Cn1nc(C)cc1C	28*	11	7	-194	1	5
CN(C)C(CNC(C(=O)Nc1ccc(F)cc1)c1ccccc1)c1ccccc1 (stereo unspecified)	230*	3	-8	i	0	3
CCc1cccc(CC)c1NC(=S)NCc1nc2ccccc2[nH]1	-1	1	-1	4	x	x
CC[C@]12c3[nH]c4ccccc4c3CCN1C(=O)C(CC(=O)NC/C=C(\C)CCC=C(C)C)C[C@@H]2C(=O)N1CCN(C(=O)c2ccco2)CC1 (stereo partly specified)	1	-1	5	-6	x	x
O=c1c(NCCc2ccccc2)c(-c2ccccc2)c1=O	4	5	-17	-18	x	x
CC(C(=O)O)n1cc(C#N)c(=O)[nH]c1=O (stereo unspecified)	-3	1	-4	18	x	x
CN(CC(=O)Nc1ccc(Cl)c(C(F)(F)F)c1)C(=O)CCN1C(=O)C2CC=CCC2C1=O (stereo unspecified)	-1	1	-32	9	x	x
COc1cccc(NC(=O)CCC(=O)N2CC(C)Oc3ccc(C)cc32)c1 (stereo unspecified)	0	-3	9	-1	x	x
Cc1cccnc1NC(=O)CCC(=O)c1cccs1	-1	1	-3	7	x	x
CC(=O)c1ccc(NC(=O)[C@@H]2CCCN2C2=NS(=O)(=O)c3ccccc32)cc1	-2	2	9	7	x	x
COc1ccc(/C=N/NC(=O)c2ccncc2)cc1CSc1nc2ccccc2s1	-1	-3	1	3	x	x
COc1ccc(CNC[C@@H](CCCCN(C)Cc2ccc(OC)cc2)N2C[C@H](c3ccccc3)N(CCc3ccc(Cl)c(Cl)c3)C(=O)C2=O)cc1	81*	21*	-57	-473	127*	33*
CCCOc1ccc(CNC(=O)C2CCN(c3nnc(N4CCCC4=O)s3)CC2)cc1	1	-2	-5	-3	x	x
Cc1nc2sccn2c(=O)c1S(=O)(=O)Nc1ccc(N2CCN(S(C)(=O)=O)CC2)cc1	1	-1	6	-9	x	x
SMILES	OPRM1-OPRD1 ag	HTR5A ag	HTR5A inv ctr	OPRM1-OPRD1 inv	MOR-DOR ag conf	HTR5A ag counter
O=C1C(=O)c2ccc(-c3ccccc3)cc2-c2ccccc21	26*	5	-22	-118	0	3
COc1ccc(CN2CCc3c([nH]c4ccccc34)C2)cc1Br	2	1	-3	-12	x	x
Cc1cc(=O)oc2cc(OC(C)C)ccc12	-2	1	-7	9	x	x
CSc1ccccc1NC(=O)Nc1ccc(Cl)cc1	26*	9	-17	-147	14	3
O=[N+]([O-])c1ccc(N2CCN(CCO)CC2)cc1Sc1ccccn1	0	-2	21	4	x	x
Cn1cccc1C(=O)NC1CCCCC1	-2	-5	1	10	x	x
CCN(c1ccccc1)S(=O)(=O)c1cc(C(=O)NCC(c2ccc(OC)cc2)N(C)C)ccc1C (stereo unspecified)	20*	4	-16	-107	6	2
CCO[C@@H]1OC(C(=O)NCc2ccccc2)=C[C@H](c2ccc3c(c2)OCO3)[C@H]1CCCO	-2	-1	-26	8	x	x
COc1ccc(NS(=O)(=O)c2cccc(C(=O)NC3CCN(Cc4ccccc4)CC3)c2)cc1	1	1	-7	-4	x	x
Cc1cccc(NC(=O)[C@@H]2CCCN2C(=O)OC(C)(C)C)c1C	-2	8	-32	13	x	x
O=C(Nc1cc(Cl)cc(Cl)c1)c1ccc(Cn2c(=O)[nH]c3ccsc3c2=O)cc1	25*	-3	-11	-134	0	0
COc1cc2cc3c(N)c(C(=O)Nc4sc(C)c(C)c4C#N)sc3nc2cc1OC	117*	7	-10	i	22*	0
CCOC(=O)C1(CCOc2ccccc2)CCN(Cc2cc(OC)ccc2OC)CC1	53*	3	-10	-260	1	17*
O=C(NCCO)C(=O)NCC1OCCCN1S(=O)(=O)c1cccs1 (stereo unspecified)	-1	2	-4	3	x	x
Oc1ccc(Oc2ccc3c(C(F)(F)F)cc(C(F)(F)F)nc3n2)cc1	20*	15	-32	-103	82*	-1
CCCC1(C(=O)O)NC(c2cccc(OC)c2O)C2C(=O)N(c3ccccc3)C(=O)C21 (stereo unspecified)	-1	1	-2	6	x	x
O=C(CNC(=O)/C=C/c1ccco1)N=Nc1c(O)[nH]c2ccccc12	-4	-2	29	20	x	x
CCn1cc(C(=O)NC(=S)Nc2ccccc2Br)cn1	1	-4	10	-2	x	x
CCOC(=O)C1=C(C)N(CCCCCC(=O)O)C(=O)NC1c1ccccc1OS(=O)(=O)c1ccc(C)cc1 (stereo unspecified)	57*	6	-15	-335	4	8
COc1ccc(C(=O)COC(=O)COc2cc(C)cc(C)c2)cc1	-3	2	7	17	x	x
O=C(NNC(=O)c1ccc2ccccc2c1)c1ccc(Cl)c(Cl)c1	-4	0	2	17	x	x
O=C(Nc1ccccc1)C1C2/C=C\CCCCC21 (stereo unspecified)	4	-3	-45	-26	x	x
Cc1cc(Cl)ccc1OCC(=O)N[C@@H](Cc1ccccc1)c1nc2ccccc2[nH]1	24*	6	-25	-128	44*	2
CC12CCC(C(=O)OC3CCCCC3)(OC1=O)C2(C)C (stereo unspecified)	0	1	-3	-1	x	x
